About 2,000 (36%) of roughly 5,500 compounds were called active. Another 18% or so got no clear call; they are omitted. No stated cut-off is given here; in the data, active means normalized growth mostly below about 0.91 (no sharp cut-off); inconclusive means no clear call, values can overlap the other calls; inactive means mostly above about 0.92. The list shows a part of the results.
Experiment: chemical genetic growth profiling, strain panel (AID 1159580);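 further: tested at 20 µM; growth read once vehicle control cultures reached saturation at 30 °C; 1 = growth at the plate median or of vehicle wells; lower values mean less growth of the strain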
Settings: growth OD
[1] = S. cerevisiae deletion strains, locus YDL101C, strain DUN1, active compounds read low
[2] = S. cerevisiae deletion strains, locus YHR030C, strain SLT2, active compounds read low

Measured: normalized growth

N#CC(NCc1ccccc1)c1ccc(Cl)c(Cl)c1 (stereo not given)
inactive: S. cerevisiae deletion strains, locus YAL013W, strain DEP1, active compounds read low 1 | S. cerevisiae deletion strains, locus YBR229C, strain ROT2, active compounds read low 0.983 | [1] 0.974 | S. cerevisiae deletion strains, locus YDR150W, strain NUM1, active compounds read low 0.923 | S. cerevisiae deletion strains, locus YEL061C, strain CIN8, active compounds read low 0.985 | S. cerevisiae deletion strains, locus YGR078C, strain PAC10, active compounds read low 0.984 | S. cerevisiae deletion strains, locus YGR229C, strain SMI1, active compounds read low 0.989 | [2] 0.887 | S. cerevisiae deletion strains, locus YHR087W, strain rtc3, active compounds read low 1.01 | S. cerevisiae deletion strains, locus YJR043C, strain POL32, active compounds read low 1.01 | S. cerevisiae deletion strains, locus YJR075W, strain HOC1, active compounds read low 0.968 | S. cerevisiae deletion strains, locus YLR039C, strain RIC1, active compounds read low 0.929 | S. cerevisiae deletion strains, locus YLR058C, strain SHM2 (second series), active compounds read low 0.995 | S. cerevisiae deletion strains, locus YLR085C, strain ARP6, active compounds read low 0.977 | S. cerevisiae deletion strains, locus YLR262C, strain YPT6, active compounds read low 0.957 | S. cerevisiae deletion strains, locus YML094W, strain GIM5, active compounds read low 0.958 | S. cerevisiae deletion strains, locus YMR219W, strain ESC1, active compounds read low 0.998 | S. cerevisiae deletion strains, locus YMR263W, strain SAP30, active compounds read low 0.974 | S. cerevisiae deletion strains, locus YMR307W, strain GAS1, active compounds read low 0.818 | S. cerevisiae deletion strains, locus YNL128W, strain TEP1, active compounds read low 0.994 | S. cerevisiae deletion strains, locus YNL153C, strain GIM3, active compounds read low 0.98 | S. cerevisiae deletion strains, locus YNL298W, strain CLA4 (second series), active compounds read low 0.96 | S. cerevisiae deletion strains, locus YNL322C, strain KRE1, active compounds read low 1.01 | S. cerevisiae deletion strains, locus YNR030W, strain Alg12, active compounds read low 0.968 | S. cerevisiae deletion strains, locus YOL006C, strain TOP1, active compounds read low 0.982 | S. cerevisiae deletion strains, locus YPL055C, strain LGE1, active compounds read low 0.988 | S. cerevisiae deletion strains, locus YPL241C, strain CIN2, active compounds read low 0.938 | S. cerevisiae deletion strains, locus YPR135W, strain CTF4, active compounds read low 0.938 | S. cerevisiae strains, strain wild type, active compounds read low 1
active: S. cerevisiae deletion strains, locus YDL134C, strain PPH21, active compounds read low 0.848

Cc1oc(C(C)(C)C)cc1-c1cc(N)n(-c2ccc(I)cc2)n1
active: [2] 0.717 | S. cerevisiae deletion strains, locus YLR113W, strain HOG1, active compounds read low 0.815 | S. cerevisiae deletion strains, locus YMR277W, strain FCP1, active compounds read low 1.13 [resistant]
inactive: S. cerevisiae deletion strains, locus YAR019C, strain CDC15, active compounds read low 1 | S. cerevisiae deletion strains, locus YBL105C, strain PKC1, active compounds read low 1.01 | S. cerevisiae deletion strains, locus YBR135W, strain CKS1, active compounds read low 1.02 | S. cerevisiae deletion strains, locus YBR136W, strain MEC1, active compounds read low 0.992 | S. cerevisiae deletion strains, locus YBR160W, strain CDC28, active compounds read low 1.01 | S. cerevisiae deletion strains, locus YDL017W, strain CDC7, active compounds read low 1.01 | S. cerevisiae deletion strains, locus YDL028C, strain MPS1, active compounds read low 0.976 | [1] 0.987 | S. cerevisiae deletion strains, locus YDL108W, strain KIN28, active compounds read low 1.02 | S. cerevisiae deletion strains, locus YDL132W, strain cdc53, active compounds read low 1.01 | S. cerevisiae deletion strains, locus YDL214C, strain PRR2, active compounds read low 1.15 | S. cerevisiae deletion strains, locus YDR052C, strain DBF4, active compounds read low 1 | S. cerevisiae deletion strains, locus YDR054C, strain cdc34, active compounds read low 1.01 | S. cerevisiae deletion strains, locus YDR226W, strain ADK1, active compounds read low 0.987 | S. cerevisiae deletion strains, locus YDR477W, strain SNF1, active compounds read low 0.956 | S. cerevisiae deletion strains, locus YER123W, strain YCK3, active compounds read low 0.946 | S. cerevisiae deletion strains, locus YER133W, strain GLC7, active compounds read low 0.992 | S. cerevisiae deletion strains, locus YFL009W, strain cdc4, active compounds read low 0.992 | S. cerevisiae deletion strains, locus YFL029C, strain CAK1, active compounds read low 0.995 | S. cerevisiae deletion strains, locus YFR003C, strain YPI1, active compounds read low 1 | S. cerevisiae deletion strains, locus YFR019W, strain FAB1, active compounds read low 0.967 | S. cerevisiae deletion strains, locus YFR028C, strain CDC14, active compounds read low 1 | S. cerevisiae deletion strains, locus YGR040W, strain KSS1, active compounds read low 0.985 | S. cerevisiae deletion strains, locus YGR052W, strain FMP48, active compounds read low 0.985 | S. cerevisiae deletion strains, locus YGR092W, strain DBF2, active compounds read low 0.882 | S. cerevisiae deletion strains, locus YHR079C, strain IRE1, active compounds read low 0.894 | S. cerevisiae deletion strains, locus YHR082C, strain KSP1, active compounds read low 0.957 | S. cerevisiae deletion strains, locus YHR205W, strain SCH9, active compounds read low 0.885 | S. cerevisiae deletion strains, locus YIL147C, strain SLN1, active compounds read low 0.997 | S. cerevisiae deletion strains, locus YJL095W, strain BCK1, active compounds read low 0.851 | S. cerevisiae deletion strains, locus YJL128C, strain PBS2, active compounds read low 0.961 | S. cerevisiae deletion strains, locus YJL157C, strain FAR1, active compounds read low 0.979 | S. cerevisiae deletion strains, locus YJR016C, strain ILV3, active compounds read low 1.01 | S. cerevisiae deletion strains, locus YJR066W, strain TOR1 (second series), active compounds read low 0.936 | S. cerevisiae deletion strains, locus YJR066W, strain TOR1, active compounds read low 0.903 | S. cerevisiae deletion strains, locus YKL048C, strain ELM1, active compounds read low 0.98 | S. cerevisiae deletion strains, locus YKL101W, strain HSL1, active compounds read low 0.948 | S. cerevisiae deletion strains, locus YKL193C, strain SDS22, active compounds read low 1.02 | S. cerevisiae deletion strains, locus YKL203C, strain TOR2, active compounds read low 1.05 | S. cerevisiae deletion strains, locus YLR133W, strain CKI1, active compounds read low 0.943 | S. cerevisiae deletion strains, locus YLR403W, strain SFP1, active compounds read low 0.965 | S. cerevisiae deletion strains, locus YML070W, strain DAK1, active compounds read low 0.971 | S. cerevisiae deletion strains, locus YMR001C, strain CDC5, active compounds read low 1 | S. cerevisiae deletion strains, locus YMR205C, strain PFK2 (second series), active compounds read low 0.94 | S. cerevisiae deletion strains, locus YNL006W, strain LST8, active compounds read low 1.01 | S. cerevisiae deletion strains, locus YNL020C, strain ARK1, active compounds read low 0.968 | S. cerevisiae deletion strains, locus YNL161W, strain CBK1, active compounds read low 1.02 | S. cerevisiae deletion strains, locus YNL183C, strain NPR1, active compounds read low 0.988 | S. cerevisiae deletion strains, locus YNL207W, strain RIO2, active compounds read low 1.02 | S. cerevisiae deletion strains, locus YNL222W, strain SSU72, active compounds read low 1.03 | S. cerevisiae deletion strains, locus YNL307C, strain MCK1 (second series), active compounds read low 0.935 | S. cerevisiae deletion strains, locus YOL078W, strain AVO1, active compounds read low 1.03 | S. cerevisiae deletion strains, locus YOL136C, strain PFK27, active compounds read low 0.959 | S. cerevisiae deletion strains, locus YOR061W, strain CKA2, active compounds read low 0.944 | S. cerevisiae deletion strains, locus YOR119C, strain RIO1, active compounds read low 0.972 | S. cerevisiae deletion strains, locus YOR231W, strain MKK1, active compounds read low 0.927 | S. cerevisiae deletion strains, locus YOR329C, strain SCD5, active compounds read low 1.01 | S. cerevisiae deletion strains, locus YPL031C, strain PHO85, active compounds read low 0.983 | S. cerevisiae deletion strains, locus YPL153C, strain RAD53, active compounds read low 0.987 | S. cerevisiae deletion strains, locus YPL204W, strain HRR25, active compounds read low 0.964 | S. cerevisiae deletion strains, locus YPL209C, strain IPL1, active compounds read low 1.01 | S. cerevisiae deletion strains, locus YPL256C, strain CLN2, active compounds read low 0.892 | S. cerevisiae deletion strains, locus YPR025C, strain CCL1, active compounds read low 1.01 | S. cerevisiae deletion strains, locus YPR106W, strain ISR1, active compounds read low 0.992 | S. cerevisiae deletion strains, locus YPR111W, strain DBF20, active compounds read low 0.989 | S. cerevisiae deletion strains, strain NNK1, active compounds read low 1 | S. cerevisiae deletion strains, strain TSCII, active compounds read low 1.01
